PMC7862700, “An all-to-all approach to the identification of sequence-specific readers for epigenetic DNA modifications on cytosine”

Tests used:
Assay in all cases: DAPPL (digital affinity profiling via proximity ligation, sequencing); 10 mM Tris-HCl pH 7.5, 50 mM NaCl, 1 mM DTT, 4% glycerol, room temperature, 30 min; GST-TFs on glutathione beads, 16-mer random dsDNA library, 0.1% formaldehyde crosslink after washing; high values mean tight binding
FEV = target: T1, FEV (Homo sapiens, UniProt Q99581 1-238); details: protein: recombinant; tags: N-terminal GST; dsDNA, one strand shown
T1 sequence: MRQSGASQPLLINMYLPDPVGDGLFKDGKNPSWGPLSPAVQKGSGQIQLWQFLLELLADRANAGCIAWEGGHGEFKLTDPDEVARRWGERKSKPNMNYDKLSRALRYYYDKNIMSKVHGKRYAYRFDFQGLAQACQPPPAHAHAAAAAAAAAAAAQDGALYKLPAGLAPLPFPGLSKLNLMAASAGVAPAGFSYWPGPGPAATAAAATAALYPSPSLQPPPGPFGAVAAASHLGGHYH
Summary of the method: (§1)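 Human transcription factors were made in yeast as GST fusions, captured on glutathione beads and barcoded with DNA. With a tag-only sample included, the pool was incubated with 200 nmole of a random double-stranded 16-mer DNA library in Tris/NaCl/DTT/glycerol buffer at room temperature for 30 min, then crosslinked with 0.1% formaldehyde after washing, ligated by proximity, amplified and sequenced. For binding signal, each hexamer's read frequency for a factor is divided by its frequency for the tag-only sample.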

ETV5 = ETV5 (Homo sapiens, UniProt P41161 1-510); details: protein: recombinant; tags: N-terminal GST; dsDNA, one strand shown
Summary of the method: as §1

HSF1 = HSF1 (Homo sapiens, UniProt Q00613 1-529); details: protein: recombinant; tags: N-terminal GST; chain copies: 3; dsDNA, one strand shown
Summary of the method: as §1

SPIC = target: T2, SPIC (Homo sapiens, UniProt Q8N5J4 1-248); details: protein: recombinant; tags: N-terminal GST; dsDNA, one strand shown
T2 sequence: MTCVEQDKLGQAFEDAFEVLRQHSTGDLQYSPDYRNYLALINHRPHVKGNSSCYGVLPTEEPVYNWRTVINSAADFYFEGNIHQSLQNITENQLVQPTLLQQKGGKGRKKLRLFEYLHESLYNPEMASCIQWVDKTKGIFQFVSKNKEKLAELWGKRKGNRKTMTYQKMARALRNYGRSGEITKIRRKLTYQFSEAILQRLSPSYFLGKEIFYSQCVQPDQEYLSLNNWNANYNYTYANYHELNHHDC
Summary of the method: as §1

ELF4 = ELF4 (Homo sapiens, UniProt Q99607 1-663); details: protein: recombinant; tags: N-terminal GST; dsDNA, one strand shown
Summary of the method: as §1

ELK4 = target: T3, ELK4 (Homo sapiens, UniProt P28324-2 1-405); details: protein: recombinant; tags: N-terminal GST; dsDNA, one strand shown
T3 sequence: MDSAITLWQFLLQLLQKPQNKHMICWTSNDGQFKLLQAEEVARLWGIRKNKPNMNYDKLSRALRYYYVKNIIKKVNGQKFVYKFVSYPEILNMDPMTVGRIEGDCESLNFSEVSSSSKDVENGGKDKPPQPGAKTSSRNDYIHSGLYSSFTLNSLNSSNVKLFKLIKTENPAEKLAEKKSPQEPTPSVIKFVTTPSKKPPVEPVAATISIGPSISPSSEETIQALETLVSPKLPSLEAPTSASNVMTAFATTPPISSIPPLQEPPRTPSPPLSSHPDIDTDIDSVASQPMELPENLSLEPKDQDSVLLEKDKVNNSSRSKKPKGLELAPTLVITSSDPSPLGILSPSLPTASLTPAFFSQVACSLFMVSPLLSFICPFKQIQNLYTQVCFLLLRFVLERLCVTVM
Summary of the method: as §1

ETV2 = target: T4, ETV2 (Homo sapiens, UniProt O00321 1-342); details: protein: recombinant; tags: N-terminal GST; dsDNA, one strand shown
T4 sequence: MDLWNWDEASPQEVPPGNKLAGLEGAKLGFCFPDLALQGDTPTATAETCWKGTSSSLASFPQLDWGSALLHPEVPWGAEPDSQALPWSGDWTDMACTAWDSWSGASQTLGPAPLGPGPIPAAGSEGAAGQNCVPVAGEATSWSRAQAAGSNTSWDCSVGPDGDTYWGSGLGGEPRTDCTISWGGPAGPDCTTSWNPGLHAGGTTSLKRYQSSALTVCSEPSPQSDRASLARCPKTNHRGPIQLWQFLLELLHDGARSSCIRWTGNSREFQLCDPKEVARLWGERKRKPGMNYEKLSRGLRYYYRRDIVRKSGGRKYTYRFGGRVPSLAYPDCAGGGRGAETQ
Summary of the method: as §1

ELF3 = target: T5, ELF3 (Homo sapiens, UniProt P78545 1-371); details: protein: recombinant; tags: N-terminal GST; dsDNA, one strand shown
T5 sequence: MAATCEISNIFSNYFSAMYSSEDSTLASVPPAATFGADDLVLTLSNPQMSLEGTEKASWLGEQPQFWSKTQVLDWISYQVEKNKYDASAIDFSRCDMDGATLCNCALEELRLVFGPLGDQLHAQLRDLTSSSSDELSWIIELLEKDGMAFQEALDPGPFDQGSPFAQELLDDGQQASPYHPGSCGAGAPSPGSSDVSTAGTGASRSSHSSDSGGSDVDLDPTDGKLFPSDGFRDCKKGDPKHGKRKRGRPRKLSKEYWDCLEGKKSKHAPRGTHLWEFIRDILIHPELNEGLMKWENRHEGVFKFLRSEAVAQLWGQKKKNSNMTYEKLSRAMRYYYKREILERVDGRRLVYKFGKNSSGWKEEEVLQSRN
Summary of the method: as §1

CRX = CRX (Homo sapiens, UniProt O43186 1-299); details: protein: recombinant; tags: N-terminal GST; dsDNA, one strand shown
Summary of the method: as §1

ETV1 = ETV1 (Homo sapiens, UniProt P50549 1-477); details: protein: recombinant; tags: N-terminal GST; dsDNA, one strand shown
Summary of the method: as §1

ERF = target: T6, ERF (Homo sapiens, UniProt P50548 1-548); details: protein: recombinant; tags: N-terminal GST; dsDNA, one strand shown
T6 sequence: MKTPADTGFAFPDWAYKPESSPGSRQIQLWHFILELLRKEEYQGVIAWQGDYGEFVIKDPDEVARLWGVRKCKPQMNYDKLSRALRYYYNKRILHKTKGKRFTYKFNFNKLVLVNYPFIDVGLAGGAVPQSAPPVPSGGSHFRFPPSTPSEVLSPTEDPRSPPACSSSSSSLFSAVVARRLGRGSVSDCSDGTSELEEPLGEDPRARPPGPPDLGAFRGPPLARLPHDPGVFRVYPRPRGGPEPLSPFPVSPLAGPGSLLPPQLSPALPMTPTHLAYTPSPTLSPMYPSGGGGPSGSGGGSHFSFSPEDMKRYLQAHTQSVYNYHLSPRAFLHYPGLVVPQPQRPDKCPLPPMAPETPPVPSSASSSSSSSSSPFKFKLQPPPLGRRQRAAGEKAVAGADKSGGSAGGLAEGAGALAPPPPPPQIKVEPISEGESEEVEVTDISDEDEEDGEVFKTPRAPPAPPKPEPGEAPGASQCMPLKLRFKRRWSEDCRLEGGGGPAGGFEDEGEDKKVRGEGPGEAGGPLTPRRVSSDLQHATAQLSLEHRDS
Summary of the method: as §1

ETV3L = target: T7, ETV3L (Homo sapiens, UniProt Q6ZN32 1-361); details: protein: recombinant; tags: N-terminal GST; dsDNA, one strand shown
T7 sequence: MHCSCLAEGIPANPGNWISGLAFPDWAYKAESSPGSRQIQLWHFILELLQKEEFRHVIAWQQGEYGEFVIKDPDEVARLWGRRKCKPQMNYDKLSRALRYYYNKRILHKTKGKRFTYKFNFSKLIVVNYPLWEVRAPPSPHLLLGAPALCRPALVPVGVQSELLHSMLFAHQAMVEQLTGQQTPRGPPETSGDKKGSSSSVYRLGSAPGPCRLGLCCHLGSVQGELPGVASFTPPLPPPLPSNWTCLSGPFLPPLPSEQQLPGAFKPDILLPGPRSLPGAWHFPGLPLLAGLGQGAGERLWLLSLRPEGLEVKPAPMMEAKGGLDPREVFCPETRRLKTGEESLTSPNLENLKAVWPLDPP
Summary of the method: as §1

ETS2 = target: T8, ETS2 (Homo sapiens, UniProt P15036 1-469); details: protein: recombinant; tags: N-terminal GST; dsDNA, one strand shown
T8 sequence: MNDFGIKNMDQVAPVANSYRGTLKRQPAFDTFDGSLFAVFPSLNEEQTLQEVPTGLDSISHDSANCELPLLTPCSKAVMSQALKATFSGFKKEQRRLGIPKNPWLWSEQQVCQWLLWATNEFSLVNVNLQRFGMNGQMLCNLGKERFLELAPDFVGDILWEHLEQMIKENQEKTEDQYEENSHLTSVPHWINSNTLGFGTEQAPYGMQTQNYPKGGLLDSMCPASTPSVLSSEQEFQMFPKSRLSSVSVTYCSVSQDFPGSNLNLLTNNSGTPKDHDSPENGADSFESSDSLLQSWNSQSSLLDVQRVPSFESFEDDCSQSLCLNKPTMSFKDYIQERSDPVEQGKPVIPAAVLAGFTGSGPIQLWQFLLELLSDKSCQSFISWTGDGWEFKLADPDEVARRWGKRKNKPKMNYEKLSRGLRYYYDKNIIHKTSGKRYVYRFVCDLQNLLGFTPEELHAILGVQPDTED
Summary of the method: as §1

SPDEF = target: T9, SPDEF (Homo sapiens, UniProt O95238 1-335); details: protein: recombinant; tags: N-terminal GST; dsDNA, one strand shown
T9 sequence: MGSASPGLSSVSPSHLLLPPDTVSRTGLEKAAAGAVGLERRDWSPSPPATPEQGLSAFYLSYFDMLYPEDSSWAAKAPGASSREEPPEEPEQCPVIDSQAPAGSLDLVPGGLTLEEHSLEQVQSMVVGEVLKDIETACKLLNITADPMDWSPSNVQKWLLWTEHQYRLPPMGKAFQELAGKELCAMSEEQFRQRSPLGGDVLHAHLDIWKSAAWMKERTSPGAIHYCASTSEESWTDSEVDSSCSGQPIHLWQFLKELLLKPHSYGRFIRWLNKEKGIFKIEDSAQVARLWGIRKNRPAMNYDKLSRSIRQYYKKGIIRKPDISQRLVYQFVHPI
Summary of the method: as §1

ETV7 = target: T10, ETV7 (Homo sapiens, UniProt Q9Y603 1-341); details: protein: recombinant; tags: N-terminal GST; dsDNA, one strand shown
T10 sequence: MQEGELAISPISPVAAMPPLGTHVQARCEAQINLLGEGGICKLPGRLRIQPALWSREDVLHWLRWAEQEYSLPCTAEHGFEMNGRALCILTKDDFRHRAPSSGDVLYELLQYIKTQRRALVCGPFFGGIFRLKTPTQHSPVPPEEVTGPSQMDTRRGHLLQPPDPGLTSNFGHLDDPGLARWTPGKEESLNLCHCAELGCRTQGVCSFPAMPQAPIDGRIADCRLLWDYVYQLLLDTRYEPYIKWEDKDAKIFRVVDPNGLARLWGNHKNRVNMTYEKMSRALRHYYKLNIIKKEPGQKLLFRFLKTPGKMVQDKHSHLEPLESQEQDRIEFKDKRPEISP
Summary of the method: as §1

ELF5 = target: T11, ELF5 (Homo sapiens, UniProt Q9UKW6-2 1-255); details: protein: recombinant; tags: N-terminal GST; dsDNA, one strand shown
T11 sequence: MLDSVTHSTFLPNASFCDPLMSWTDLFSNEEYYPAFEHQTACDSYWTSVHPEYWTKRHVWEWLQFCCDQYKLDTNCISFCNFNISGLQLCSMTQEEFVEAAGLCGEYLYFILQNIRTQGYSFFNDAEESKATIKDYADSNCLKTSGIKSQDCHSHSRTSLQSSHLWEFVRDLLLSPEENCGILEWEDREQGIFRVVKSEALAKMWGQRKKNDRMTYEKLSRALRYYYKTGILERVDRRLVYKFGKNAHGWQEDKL
Summary of the method: as §1

ETV3 = target: T12, ETV3 (Homo sapiens, UniProt P41162-2 1-143); details: protein: recombinant; tags: N-terminal GST; dsDNA, one strand shown
T12 sequence: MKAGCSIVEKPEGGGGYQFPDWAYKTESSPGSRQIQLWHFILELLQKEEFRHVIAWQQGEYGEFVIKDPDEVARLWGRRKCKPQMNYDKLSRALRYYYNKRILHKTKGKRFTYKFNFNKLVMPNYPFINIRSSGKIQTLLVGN
Summary of the method: as §1

ETV6 = ETV6 (Homo sapiens, UniProt P41212 1-452); details: protein: recombinant; tags: N-terminal GST; dsDNA, one strand shown
Summary of the method: as §1

Sequence of ETV1 (P50549 whole entry): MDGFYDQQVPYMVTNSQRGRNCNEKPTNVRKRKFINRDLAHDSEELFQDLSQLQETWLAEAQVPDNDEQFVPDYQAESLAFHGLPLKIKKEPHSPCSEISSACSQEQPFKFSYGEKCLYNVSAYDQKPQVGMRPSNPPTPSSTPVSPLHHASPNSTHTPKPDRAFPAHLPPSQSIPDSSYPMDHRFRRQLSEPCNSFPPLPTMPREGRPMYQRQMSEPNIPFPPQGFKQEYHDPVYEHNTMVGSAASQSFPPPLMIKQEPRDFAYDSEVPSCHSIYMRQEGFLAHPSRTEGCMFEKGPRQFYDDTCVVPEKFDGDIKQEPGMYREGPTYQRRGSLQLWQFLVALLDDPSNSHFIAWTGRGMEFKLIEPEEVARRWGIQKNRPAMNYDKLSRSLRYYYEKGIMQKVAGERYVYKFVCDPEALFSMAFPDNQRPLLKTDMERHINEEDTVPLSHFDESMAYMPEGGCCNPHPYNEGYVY
Sequence of ETV6 (P41212 whole entry): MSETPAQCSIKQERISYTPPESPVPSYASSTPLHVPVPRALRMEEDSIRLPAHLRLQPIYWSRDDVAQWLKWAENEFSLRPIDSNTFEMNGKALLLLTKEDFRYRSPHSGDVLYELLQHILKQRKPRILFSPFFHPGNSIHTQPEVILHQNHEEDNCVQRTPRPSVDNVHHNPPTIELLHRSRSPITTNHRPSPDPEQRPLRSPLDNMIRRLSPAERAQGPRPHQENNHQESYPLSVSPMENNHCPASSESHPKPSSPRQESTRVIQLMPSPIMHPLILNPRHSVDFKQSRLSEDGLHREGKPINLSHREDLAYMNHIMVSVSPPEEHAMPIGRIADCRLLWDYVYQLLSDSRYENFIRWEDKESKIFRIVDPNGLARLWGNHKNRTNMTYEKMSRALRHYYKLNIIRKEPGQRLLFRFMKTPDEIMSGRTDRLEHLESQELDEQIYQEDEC
Sequence of ELF4 (Q99607 whole entry): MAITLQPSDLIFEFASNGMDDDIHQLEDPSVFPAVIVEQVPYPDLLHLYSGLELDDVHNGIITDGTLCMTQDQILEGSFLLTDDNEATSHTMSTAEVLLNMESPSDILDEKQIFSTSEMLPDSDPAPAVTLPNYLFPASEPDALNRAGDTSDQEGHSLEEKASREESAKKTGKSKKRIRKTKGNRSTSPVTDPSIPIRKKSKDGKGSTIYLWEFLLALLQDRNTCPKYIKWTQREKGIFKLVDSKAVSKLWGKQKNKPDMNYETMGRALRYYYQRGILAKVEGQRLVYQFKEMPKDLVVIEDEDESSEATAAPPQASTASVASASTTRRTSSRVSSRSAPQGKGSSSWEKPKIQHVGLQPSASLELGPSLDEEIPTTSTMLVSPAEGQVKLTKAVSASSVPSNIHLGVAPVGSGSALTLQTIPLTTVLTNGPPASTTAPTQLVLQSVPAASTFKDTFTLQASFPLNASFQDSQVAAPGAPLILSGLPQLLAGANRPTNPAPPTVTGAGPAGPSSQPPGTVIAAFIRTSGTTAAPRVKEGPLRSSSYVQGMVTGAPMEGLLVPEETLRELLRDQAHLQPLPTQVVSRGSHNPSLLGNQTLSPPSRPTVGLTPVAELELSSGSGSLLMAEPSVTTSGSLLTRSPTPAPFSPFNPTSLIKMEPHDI
Sequence of CRX (O43186 whole entry): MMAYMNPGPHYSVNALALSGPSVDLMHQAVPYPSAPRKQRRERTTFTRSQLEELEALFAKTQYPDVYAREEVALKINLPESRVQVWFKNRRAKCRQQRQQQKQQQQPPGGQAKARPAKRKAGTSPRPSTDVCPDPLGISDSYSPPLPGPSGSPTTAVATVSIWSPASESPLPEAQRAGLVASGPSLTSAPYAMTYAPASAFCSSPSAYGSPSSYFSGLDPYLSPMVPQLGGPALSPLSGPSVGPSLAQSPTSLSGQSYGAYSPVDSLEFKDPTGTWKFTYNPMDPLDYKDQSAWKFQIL
Sequence of ETV5 (P41161 whole entry): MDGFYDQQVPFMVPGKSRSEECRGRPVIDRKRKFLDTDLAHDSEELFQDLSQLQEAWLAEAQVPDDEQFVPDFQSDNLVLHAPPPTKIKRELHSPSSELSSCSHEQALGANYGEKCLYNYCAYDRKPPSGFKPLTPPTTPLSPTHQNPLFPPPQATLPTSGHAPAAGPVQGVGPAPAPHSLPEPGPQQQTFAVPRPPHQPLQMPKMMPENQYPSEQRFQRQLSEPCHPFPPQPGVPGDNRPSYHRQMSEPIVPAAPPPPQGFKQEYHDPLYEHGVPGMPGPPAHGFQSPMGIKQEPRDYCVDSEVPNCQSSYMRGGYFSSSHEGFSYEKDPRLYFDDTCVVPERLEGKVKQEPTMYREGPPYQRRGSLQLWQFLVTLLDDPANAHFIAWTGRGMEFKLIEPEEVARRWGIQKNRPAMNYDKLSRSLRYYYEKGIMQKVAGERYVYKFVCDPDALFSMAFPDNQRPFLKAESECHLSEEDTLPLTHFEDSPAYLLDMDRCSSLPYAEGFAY
Sequence of HSF1 (Q00613 whole entry): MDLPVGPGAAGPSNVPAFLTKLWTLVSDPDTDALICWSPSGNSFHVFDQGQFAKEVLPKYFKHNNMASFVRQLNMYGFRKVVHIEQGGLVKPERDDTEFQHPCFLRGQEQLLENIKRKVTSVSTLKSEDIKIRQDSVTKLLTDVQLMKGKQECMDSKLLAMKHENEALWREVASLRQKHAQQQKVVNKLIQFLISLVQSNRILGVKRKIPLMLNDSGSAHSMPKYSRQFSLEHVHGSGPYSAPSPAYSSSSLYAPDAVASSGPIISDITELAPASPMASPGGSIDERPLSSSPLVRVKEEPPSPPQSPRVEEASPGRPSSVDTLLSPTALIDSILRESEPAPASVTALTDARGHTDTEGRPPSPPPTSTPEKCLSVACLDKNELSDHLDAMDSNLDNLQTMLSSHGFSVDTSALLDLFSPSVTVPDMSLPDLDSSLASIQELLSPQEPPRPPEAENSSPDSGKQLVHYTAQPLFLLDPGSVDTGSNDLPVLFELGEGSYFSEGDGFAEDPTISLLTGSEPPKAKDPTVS

In the case of AATAAA, the binding signal (FEV) is reported as 1.22 fold enrichment (6-mer frequency, TF over GST control), the binding signal (ETV5) is reported as 1.31 fold enrichment (6-mer frequency, TF over GST control) and the binding signal (HSF1) is reported as 1.42 fold enrichment (6-mer frequency, TF over GST control). The binding signal (SPIC) was 1.26 fold enrichment (6-mer frequency, TF over GST control), the binding signal (ELF4) was 1.29 fold enrichment (6-mer frequency, TF over GST control) and the binding signal (ELK4) was 1.28 fold enrichment (6-mer frequency, TF over GST control). The binding signal (ETV2) was 1.21 fold enrichment (6-mer frequency, TF over GST control), the binding signal (ELF3) was 1.31 fold enrichment (6-mer frequency, TF over GST control) and the binding signal (CRX) was 1.57 fold enrichment (6-mer frequency, TF over GST control). For the same sequence, the binding signal (ETV1) was 1.23 fold enrichment (6-mer frequency, TF over GST control), the binding signal (ERF) was 1.29 fold enrichment (6-mer frequency, TF over GST control) and the binding signal (ETV3L) was 1.29 fold enrichment (6-mer frequency, TF over GST control). The binding signal (ETS2) was 1.31 fold enrichment (6-mer frequency, TF over GST control), the binding signal (SPDEF) was 1.22 fold enrichment (6-mer frequency, TF over GST control) and the binding signal (ETV7) was 1.24 fold enrichment (6-mer frequency, TF over GST control). For the same sequence, the binding signal (ELF5) was 1.2 fold enrichment (6-mer frequency, TF over GST control), the binding signal (ETV3) was 1.18 fold enrichment (6-mer frequency, TF over GST control) and the binding signal (ETV6) was 1.34 fold enrichment (6-mer frequency, TF over GST control).
